Laboratory results from PubChem BioAssay.
For part of these data: Results with a measured potency or affinity are listed apart. Calls of active or inactive are those of the source.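 How the source made its calls, unless noted: active means calcium signal cut by more than 3 SD below the full-agonist control yet still positive, in both repeats and the earlier primary screen; inactive means the rest.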

Key:
[1] = tested on: TRPC4 beta (transient receptor potential cation channel C4), mouse; assay: activators of mouse TRPC4 channel, confirmation, cell-based, Fluo4 calcium, HEK293 TRPC4beta/mu-opioid, duplicates, 10 µM (AID 2426;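 active means fluorescence ratio normalized to control raised more than 50% in primary screen plus both repeat runs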); details: Fluo4 calcium fluorescence, at 10 µM; stronger effect = higher value
[2] = tested on: transient receptor potential cation channel C4 beta (TRPC4), mouse; assay: activators of mouse TRPC4 channel, confirmation, cell-based, second round, Fluo4, HEK293 TRPC4beta/mu-opioid, 1 µM (AID 2461;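 active means primary screen active and over 50% activation in each of two duplicate runs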); details: Fluo4 calcium fluorescence, at 1 µM; stronger effect = higher value
[3] = tested on: TRPC4 (transient receptor potential cation channel C4 beta), mouse; assay: positive allosteric modulators of mouse TRPC4, confirmation, cell-based, second round, Fluo-4, HEK293 TRPC4beta/mu-opioid, 1 µM (AID 2554;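 active means primary screen hit whose fluorescence ratio, in both repeats, exceeds the weak agonist control mean by 3 SD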); details: DAMGO EC20, Fluo-4 calcium flux, at 1 µM; stronger effect = higher value
[4] = tested on: TRPC4 beta (transient receptor potential cation channel C4), mouse; assay: positive allosteric modulators of mouse TRPC4, confirmation, cell-based, Fluo-4, HEK293 TRPC4beta/mu-opioid (AID 2555;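 active means primary screen hit whose calcium fluorescence ratio, in both repeats, exceeds the weak agonist control mean by 3 SD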); details: DAMGO EC20, Fluo-4 calcium flux, at 10 µM; stronger effect = higher value
[5] = target: Short transient receptor potential channel 4 (Mus musculus) (UniProt Q9QUQ5); assay: inhibitors of mouse TRPC4 channel, confirmation, cell-based, Fluo4, HEK293 TRPC4beta/mu-opioid (AID 2636); details: DAMGO, Fluo4 calcium flux, at 10 µM; stronger effect = higher value
Chain of Short transient receptor potential channel 4 (Mus musculus) (Q9QUQ5 whole entry, looked up): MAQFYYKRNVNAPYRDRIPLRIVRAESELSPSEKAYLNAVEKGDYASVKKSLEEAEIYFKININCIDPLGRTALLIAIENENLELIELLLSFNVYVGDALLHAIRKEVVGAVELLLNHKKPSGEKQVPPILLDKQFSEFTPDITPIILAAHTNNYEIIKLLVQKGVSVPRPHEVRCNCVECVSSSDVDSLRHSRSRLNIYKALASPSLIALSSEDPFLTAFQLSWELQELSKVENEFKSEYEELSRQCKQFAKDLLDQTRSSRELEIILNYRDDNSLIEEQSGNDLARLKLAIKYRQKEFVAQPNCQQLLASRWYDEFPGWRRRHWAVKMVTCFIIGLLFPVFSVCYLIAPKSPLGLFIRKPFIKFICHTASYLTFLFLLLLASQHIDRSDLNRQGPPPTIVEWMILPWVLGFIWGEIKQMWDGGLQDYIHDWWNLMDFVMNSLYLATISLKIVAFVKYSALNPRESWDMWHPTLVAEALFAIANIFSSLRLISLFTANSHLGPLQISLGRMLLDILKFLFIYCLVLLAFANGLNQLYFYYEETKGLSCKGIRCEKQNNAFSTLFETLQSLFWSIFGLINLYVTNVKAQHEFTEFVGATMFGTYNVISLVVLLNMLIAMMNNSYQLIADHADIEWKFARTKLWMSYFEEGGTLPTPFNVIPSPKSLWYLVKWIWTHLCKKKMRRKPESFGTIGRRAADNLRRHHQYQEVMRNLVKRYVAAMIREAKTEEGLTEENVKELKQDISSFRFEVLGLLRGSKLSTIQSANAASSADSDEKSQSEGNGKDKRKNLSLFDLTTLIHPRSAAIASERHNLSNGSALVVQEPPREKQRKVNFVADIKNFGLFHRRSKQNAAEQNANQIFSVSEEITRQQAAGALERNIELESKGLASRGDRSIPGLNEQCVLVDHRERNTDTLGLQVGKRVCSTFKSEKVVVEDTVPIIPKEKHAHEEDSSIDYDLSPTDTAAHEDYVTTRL

[6] = target: Short transient receptor potential channel 4 (Mus musculus) (UniProt Q9QUQ5); assay: inhibitors of mouse TRPC4 channel, confirmation, cell-based, second round, Fluo4, HEK293 TRPC4beta/mu-opioid, 1 µM (AID 2637;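 active means calcium signal ratio cut to more than 3 SD under the fully stimulated control mean yet still positive, in both repeats and the primary screen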); details: Fluo4 calcium flux, DAMGO, at 1 µM; stronger effect = higher value
[7] = target: Short transient receptor potential channel 4 (Mus musculus) (UniProt Q9QUQ5); assay: mouse TRPC4 channel activators, dose response, cell-based, HEK293 TRPC4/mu-opioid, Fluo-4 calcium (AID 434937;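 active means primary screen activator hit with a dose response curve and TRPC4 channel activation at any tested dose; inactive means no activation, no dose response, or not a primary hit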)
[8] = target: Short transient receptor potential channel 4 (Mus musculus) (UniProt Q9QUQ5); assay: TRPC4 positive allosteric modulators, dose response, cell-based, HEK293 TRPC4/mu-opioid, Fluo-4 calcium, EC20 DAMGO (AID 434941;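 active means earlier screen potentiator hit that boosts the TRPC4 ion channel at some dose, with a dose response; inactive means no potentiation, no dose response, or not a prior hit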;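 further: calcium entry triggered by an EC20 dose of DAMGO at the co-expressed mu-opioid receptor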)
[9] = target: Short transient receptor potential channel 4 (Mus musculus) (UniProt Q9QUQ5); assay: mouse TRPC4 channel inhibitors, dose response, cell-based, HEK293 TRPC4/mu-opioid, Fluo-4 calcium (AID 434942;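 active means primary screen inhibitor hit that blocks the TRPC4 channel at some tested dose, yielding a dose curve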)
[10] = target: Short transient receptor potential channel 6 (Mus musculus) (UniProt Q61143); assay: inhibition of mouse TRPC6 channel, confirmation, selectivity assay for TRPC4 inhibitor project, cell-based, HEK293, membrane potential dye, duplicate (AID 434948;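 active means active in primary screen and both duplicates, each dropping signal beyond three positive-control SD with fluorescence still positive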); details: HEK293 TRPC6, membrane potential dye fluorescence, at 10 µM, stimulated with maximal-effect acetylcholine; stronger effect = higher value
Chain of Short transient receptor potential channel 6 (Mus musculus) (Q61143 whole entry, looked up): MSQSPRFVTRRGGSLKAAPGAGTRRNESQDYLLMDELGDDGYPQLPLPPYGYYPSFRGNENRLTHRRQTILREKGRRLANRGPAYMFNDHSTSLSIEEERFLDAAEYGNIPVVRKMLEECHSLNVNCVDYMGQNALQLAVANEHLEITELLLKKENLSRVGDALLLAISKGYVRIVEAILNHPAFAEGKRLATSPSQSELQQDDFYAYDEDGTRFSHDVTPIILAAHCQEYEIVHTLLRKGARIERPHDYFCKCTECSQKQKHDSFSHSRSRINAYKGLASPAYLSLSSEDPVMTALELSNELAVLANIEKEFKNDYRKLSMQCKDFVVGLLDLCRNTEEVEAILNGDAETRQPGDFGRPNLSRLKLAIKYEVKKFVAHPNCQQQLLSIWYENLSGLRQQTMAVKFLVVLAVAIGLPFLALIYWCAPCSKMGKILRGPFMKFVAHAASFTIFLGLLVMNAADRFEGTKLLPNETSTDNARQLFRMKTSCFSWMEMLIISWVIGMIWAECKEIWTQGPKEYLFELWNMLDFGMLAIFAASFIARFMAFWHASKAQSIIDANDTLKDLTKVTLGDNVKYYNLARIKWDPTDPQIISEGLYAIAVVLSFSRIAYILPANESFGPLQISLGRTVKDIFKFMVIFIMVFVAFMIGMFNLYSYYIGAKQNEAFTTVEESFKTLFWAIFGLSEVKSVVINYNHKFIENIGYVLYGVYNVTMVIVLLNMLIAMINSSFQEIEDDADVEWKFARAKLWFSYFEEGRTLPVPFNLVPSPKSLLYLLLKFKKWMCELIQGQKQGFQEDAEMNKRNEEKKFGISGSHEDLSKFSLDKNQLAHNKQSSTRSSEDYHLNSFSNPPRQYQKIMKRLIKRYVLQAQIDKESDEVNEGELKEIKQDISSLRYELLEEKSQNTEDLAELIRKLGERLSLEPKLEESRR

[11] = target: Short transient receptor potential channel 6 (Mus musculus) (UniProt Q61143); assay: activation of mouse TRPC6 channel, confirmation, selectivity assay for TRPC4 activator project, cell-based, HEK293, membrane potential dye, duplicate (AID 434950;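 active means membrane potential signal rise above negative control mean plus 3 SD in both duplicates, also active in the earlier TRPC4 screen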;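 on activation: 0% = buffer only wells and 100% = acetylcholine maximal-effect wells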); details: HEK293 TRPC6, membrane potential fluorescence, at 10 µM; stronger effect = higher value
[12] = target: Short transient receptor potential channel 6 (Mus musculus) (UniProt Q61143); assay: TRPC6 potentiation by TRPC4 potentiator hits, confirmation, selectivity assay for TRPC4 potentiator project, HEK293 cells, membrane potential dye, duplicate (AID 434952;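 active means compound raising the membrane signal above positive-control mean plus 3 SD in both repeats, and a primary screen hit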); details: HEK293 TRPC6, membrane potential dye fluorescence, at 10 µM, maximal acetylcholine added after compound; stronger effect = higher value
[13] = target: Short transient receptor potential channel 4 (Mus musculus) (UniProt Q9QUQ5); assay: calcium flux activators in TRPC4/5HT1a cells, counter-screen for TRPC4 activator project, cell-based, second counter screen, HEK293 TRPC4/5HT1a, Fluo-4 (AID 434977;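 active means calcium signal rise above buffer-control mean plus 5 SD in both duplicates, and also a hit in the primary screen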;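 on activation: plate controls were assay buffer for no effect and maximal serotonin response for full effect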); details: Fluo-4 calcium flux, at 10 µM; stronger effect = higher value
[14] = calcium flux inhibitors in TRPC4/5HT1a cells, confirmation, counter-screen for TRPC4 inhibitor project, cell-based, second counter screen, HEK293 TRPC4/5HT1a, Fluo-4 (AID 434978;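 active means primary screen active whose calcium signal fell more than 3 SD beyond the full-serotonin control mean in both duplicate plates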;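 further: serotonin given first at submaximal then at maximal dose after compound preincubation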); details: Fluo-4 calcium flux, at 10 µM, serotonin added to trigger calcium flux; stronger effect = higher value
[15] = tested on: TRPC4 (mouse), co-expressed with 5HT1a in HEK293; assay: calcium flux potentiators in TRPC4/5HT1a cells, confirmation, counter-screen for TRPC4 potentiator project, cell-based, second counter screen, HEK293 TRPC4/5HT1a, Fluo-4 (AID 434979;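 active means signal rise over 3 SD above mean of control wells given weak agonist, in both repeats and first screen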); details: Fluo-4 calcium flux, at 10 µM, serotonin added at its EC20 dose; stronger effect = higher value
[16] = calcium flux activation in mu-opioid HEK293 cells, confirmation, counter-screen for TRPC4 activator project, cell-based, HEK293 mu-opioid receptor line (AID 449723;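 active means hit in primary screen, with calcium signal over 5 SD above buffer well mean in both duplicates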;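 further: counter screen cells carry the mu-opioid receptor alone and lack TRPC4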); details: Fluo-4 calcium fluorescence, at 10 µM; stronger effect = higher value
[17] = calcium flux enhancement in mu-opioid HEK293 cells, confirmation, counter-screen for TRPC4 allosteric potentiator project, cell-based, HEK293 mu-opioid receptor line (AID 449724;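 active means calcium signal rise more than 3 SD above the low-dose agonist control mean, in both duplicate plates and the primary screen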); details: Fluo-4 calcium flux, at 10 µM, compound added before EC20 DAMGO stimulus; stronger effect = higher value

SMILES: CC(C)Oc1cc(N)c(Cl)cc1Cl
- outcome [1]: inactive
- outcome [2]: inactive
- outcome [3]: inactive
- outcome [4]: inactive
- outcome [5]: inactive
- outcome [6]: inactive
- outcome [7]: inactive
- outcome [8]: inactive
- outcome [9]: inactive
- outcome [10]: inactive
- outcome [11]: inactive
- outcome [12]: inactive
- outcome [13]: inactive
- outcome [14]: inactive
- outcome [15]: inactive
- outcome [16]: inactive
- outcome [17]: inactive

SMILES: CCCCc1nnc(NC(=O)C2CCN(c3ncnc4sc(C)c(C)c34)CC2)s1
- outcome [1]: inactive
- outcome [2]: inactive
- outcome [3]: inactive
- outcome [4]: inactive
- outcome [5]: inactive
- outcome [6]: inactive
- outcome [7]: inactive
- outcome [8]: inactive
- outcome [9]: inactive
- outcome [10]: inactive
- outcome [11]: inactive
- outcome [12]: inactive
- outcome [13]: inactive
- outcome [14]: inactive
- outcome [15]: inactive
- outcome [16]: inactive
- outcome [17]: inactive

SMILES: O=C(Nc1ccc2c(c1)OCO2)c1cnn2cccnc12
- outcome [1]: inactive
- outcome [2]: inactive
- outcome [3]: inactive
- potentiation [4]: 38% (active)
- outcome [5]: inactive
- outcome [6]: inactive
- outcome [7]: inactive
- outcome [8]: inactive
- outcome [9]: inactive
- outcome [10]: inactive
- outcome [11]: inactive
- outcome [12]: inactive
- outcome [13]: inactive
- outcome [14]: inactive
- potentiation [15]: 48.5% (active)
- outcome [16]: inactive
- outcome [17]: inactive

SMILES: CCn1c(C2CC(=O)N(Cc3ccccc3)C2)nc2ccccc21 (stereo not given)
- outcome [1]: inactive
- outcome [2]: inactive
- outcome [3]: inactive
- potentiation [4]: 11% (active)
- outcome [5]: inactive
- outcome [6]: inactive
- outcome [7]: inactive
- outcome [8]: inactive
- outcome [9]: inactive
- outcome [10]: inactive
- outcome [11]: inactive
- outcome [12]: inactive
- outcome [13]: inactive
- outcome [14]: inactive
- potentiation [15]: 23.9% (active)
- outcome [16]: inactive
- outcome [17]: inactive

SMILES: CCOc1cc(N(CC)CC)ccc1/C=C(/C#N)c1nc2ccccc2[nH]1
- outcome [1]: inactive
- outcome [2]: inactive
- outcome [3]: inactive
- outcome [4]: inactive
- outcome [5]: inactive
- outcome [6]: inactive
- outcome [7]: inactive
- outcome [8]: inactive
- outcome [9]: inactive
- outcome [10]: inactive
- activation [11]: 86% (active)
- outcome [12]: inactive
- activation [13]: 16.9% (active)
- outcome [14]: inactive
- outcome [15]: inactive
- activation [16]: 31.5% (active)
- outcome [17]: inactive

SMILES: CCn1c(=O)c2cc(C(=O)N(C)c3cc(C)ccc3OC)sc2c2ccccc21
- outcome [1]: inactive
- outcome [2]: inactive
- outcome [3]: inactive
- outcome [4]: inactive
- inhibition [5]: 74% (active)
- outcome [6]: inactive
- outcome [7]: inactive
- outcome [8]: inactive
- outcome [9]: inactive
- outcome [10]: inactive
- outcome [11]: inactive
- outcome [12]: inactive
- outcome [13]: inactive
- outcome [14]: inactive
- outcome [15]: inactive
- outcome [16]: inactive
- outcome [17]: inactive

SMILES: CN1CCN(c2ccc(S(=O)(=O)N3CCCCC3)cc2NC(=O)c2ccc(F)cc2F)CC1
- outcome [1]: inactive
- outcome [2]: inactive
- outcome [3]: inactive
- outcome [4]: inactive
- outcome [5]: inactive
- outcome [6]: inactive
- outcome [7]: inactive
- outcome [8]: inactive
- outcome [9]: inactive
- outcome [10]: inactive
- outcome [11]: inactive
- outcome [12]: inactive
- outcome [13]: inactive
- outcome [14]: inactive
- potentiation [15]: 14.3% (active)
- outcome [16]: inactive
- outcome [17]: inactive

SMILES: Cc1oc(-c2ccc(Cl)cc2)nc1CS(=O)CC(=O)NCCCN(C)C1CCCCC1 (stereo not given)
- outcome [1]: inactive
- outcome [2]: inactive
- outcome [3]: inactive
- outcome [4]: inactive
- outcome [5]: inactive
- outcome [6]: inactive
- outcome [7]: inactive
- outcome [8]: inactive
- outcome [9]: inactive
- outcome [10]: inactive
- outcome [11]: inactive
- outcome [12]: inactive
- outcome [13]: inactive
- outcome [14]: inactive
- outcome [15]: inactive
- outcome [16]: inactive
- outcome [17]: inactive

SMILES: CCOc1ccc2nc(NCCNC(=O)C3CC3)c(C)cc2c1
- outcome [1]: inactive
- outcome [2]: inactive
- outcome [3]: inactive
- outcome [4]: inactive
- outcome [5]: inactive
- outcome [6]: inactive
- outcome [7]: inactive
- outcome [8]: inactive
- outcome [9]: inactive
- outcome [10]: inactive
- outcome [11]: inactive
- outcome [12]: inactive
- outcome [13]: inactive
- outcome [14]: inactive
- outcome [15]: inactive
- outcome [16]: inactive
- outcome [17]: inactive

SMILES: Cc1cc(OCCN2CCCC2)ccc1[N+](=O)[O-]
- outcome [1]: inactive
- outcome [2]: inactive
- potentiation [3]: 11% (active)
- potentiation [4]: 11% (active)
- outcome [5]: inactive
- outcome [6]: inactive
- outcome [7]: inactive
- outcome [8]: inactive
- outcome [9]: inactive
- outcome [10]: inactive
- outcome [11]: inactive
- outcome [12]: inactive
- outcome [13]: inactive
- outcome [14]: inactive
- potentiation [15]: 13.9% (active)
- outcome [16]: inactive
- outcome [17]: inactive

SMILES: O=C(Nc1cccc(C(F)(F)F)c1)c1cccc(NS(=O)(=O)c2ccc(O)c(C(=O)O)c2)c1
- outcome [1]: inactive
- outcome [2]: inactive
- outcome [3]: inactive
- outcome [4]: inactive
- outcome [5]: inactive
- outcome [6]: inactive
- outcome [7]: inactive
- outcome [8]: inactive
- outcome [9]: inactive
- outcome [10]: inactive
- outcome [11]: inactive
- outcome [12]: inactive
- outcome [13]: inactive
- outcome [14]: inactive
- outcome [15]: inactive
- outcome [16]: inactive
- outcome [17]: inactive

SMILES: Cc1ccccc1OCCNc1cc(N2CCNCC2)ccc1[N+](=O)[O-]
- outcome [1]: inactive
- outcome [2]: inactive
- outcome [3]: inactive
- outcome [4]: inactive
- outcome [5]: inactive
- outcome [6]: inactive
- outcome [7]: inactive
- outcome [8]: inactive
- outcome [9]: inactive
- outcome [10]: inactive
- outcome [11]: inactive
- outcome [12]: inactive
- outcome [13]: inactive
- outcome [14]: inactive
- outcome [15]: inactive
- outcome [16]: inactive
- outcome [17]: inactive

SMILES: NCCc1nnc(SCc2ccccc2)o1
- outcome [1]: inactive
- outcome [2]: inactive
- outcome [3]: inactive
- outcome [4]: inactive
- outcome [5]: inactive
- outcome [6]: inactive
- outcome [7]: inactive
- outcome [8]: inactive
- outcome [9]: inactive
- outcome [10]: inactive
- outcome [11]: inactive
- outcome [12]: inactive
- outcome [13]: inactive
- outcome [14]: inactive
- outcome [15]: inactive
- outcome [16]: inactive
- outcome [17]: inactive

SMILES: COC(=O)C1=C(CCc2ccccc2)NC(=O)NC1c1ccc(Cl)cc1 (stereo not given)
- outcome [1]: inactive
- outcome [2]: inactive
- outcome [3]: inactive
- potentiation [4]: 35% (active)
- outcome [5]: inactive
- outcome [6]: inactive
- outcome [7]: inactive
- outcome [8]: inactive
- outcome [9]: inactive
- outcome [10]: inactive
- outcome [11]: inactive
- outcome [12]: inactive
- outcome [13]: inactive
- outcome [14]: inactive
- potentiation [15]: 39.7% (active)
- outcome [16]: inactive
- outcome [17]: inactive

SMILES: N#Cc1ccc(-c2ccccc2)nc1SCCN1CCOCC1
- outcome [1]: inactive
- outcome [2]: inactive
- outcome [3]: inactive
- outcome [4]: inactive
- outcome [5]: inactive
- outcome [6]: inactive
- outcome [7]: inactive
- outcome [8]: inactive
- outcome [9]: inactive
- outcome [10]: inactive
- outcome [11]: inactive
- outcome [12]: inactive
- outcome [13]: inactive
- outcome [14]: inactive
- potentiation [15]: 17.3% (active)
- outcome [16]: inactive
- outcome [17]: inactive
